The results in this text go back to PubChem BioAssay AID504339 (National Center for Advancing Translational Sciences (NCATS), 2011).

The structures appear in SMILES notation. The campaign covered roughly 390,000 compounds. About 17,000 (4.4%) were called active. Another 8% or so got no clear call; they are omitted. This excerpt belongs to a sample that is enriched for actives. Values without a mark were called inactive. The call rests on the fitted dose curve; in most records, active means well fitted inhibition curve with a large enough effect; inconclusive means small, poorly fitted or top-dose-only effect; inactive means no such curve, though single readings can be large or run the other way.
On the % scale 0 is the no-effect control and ±100 the full control effect; potency means the concentration at half of the fitted maximal effect.

The target in this assay is Lysine-specific demethylase 4A (Homo sapiens) (UniProt O75164). Kind of assay: qHTS Assay for Inhibitors of JMJD2A-Tudor Domain. Further: nearly all actives have a fitted effect of over 50% in size. The settings on record: AlphaScreen JMJD2A-Tudor / H3K4me3 peptide binding; series mostly up to 114 µM; activity change, negative = inhibition: at the top concentration. (In general: Quantitative high-throughput screening tests each substance at several concentrations.)
Lysine-specific demethylase 4A (Homo sapiens), sequence (O75164 whole entry, looked up, the tested form may be a part): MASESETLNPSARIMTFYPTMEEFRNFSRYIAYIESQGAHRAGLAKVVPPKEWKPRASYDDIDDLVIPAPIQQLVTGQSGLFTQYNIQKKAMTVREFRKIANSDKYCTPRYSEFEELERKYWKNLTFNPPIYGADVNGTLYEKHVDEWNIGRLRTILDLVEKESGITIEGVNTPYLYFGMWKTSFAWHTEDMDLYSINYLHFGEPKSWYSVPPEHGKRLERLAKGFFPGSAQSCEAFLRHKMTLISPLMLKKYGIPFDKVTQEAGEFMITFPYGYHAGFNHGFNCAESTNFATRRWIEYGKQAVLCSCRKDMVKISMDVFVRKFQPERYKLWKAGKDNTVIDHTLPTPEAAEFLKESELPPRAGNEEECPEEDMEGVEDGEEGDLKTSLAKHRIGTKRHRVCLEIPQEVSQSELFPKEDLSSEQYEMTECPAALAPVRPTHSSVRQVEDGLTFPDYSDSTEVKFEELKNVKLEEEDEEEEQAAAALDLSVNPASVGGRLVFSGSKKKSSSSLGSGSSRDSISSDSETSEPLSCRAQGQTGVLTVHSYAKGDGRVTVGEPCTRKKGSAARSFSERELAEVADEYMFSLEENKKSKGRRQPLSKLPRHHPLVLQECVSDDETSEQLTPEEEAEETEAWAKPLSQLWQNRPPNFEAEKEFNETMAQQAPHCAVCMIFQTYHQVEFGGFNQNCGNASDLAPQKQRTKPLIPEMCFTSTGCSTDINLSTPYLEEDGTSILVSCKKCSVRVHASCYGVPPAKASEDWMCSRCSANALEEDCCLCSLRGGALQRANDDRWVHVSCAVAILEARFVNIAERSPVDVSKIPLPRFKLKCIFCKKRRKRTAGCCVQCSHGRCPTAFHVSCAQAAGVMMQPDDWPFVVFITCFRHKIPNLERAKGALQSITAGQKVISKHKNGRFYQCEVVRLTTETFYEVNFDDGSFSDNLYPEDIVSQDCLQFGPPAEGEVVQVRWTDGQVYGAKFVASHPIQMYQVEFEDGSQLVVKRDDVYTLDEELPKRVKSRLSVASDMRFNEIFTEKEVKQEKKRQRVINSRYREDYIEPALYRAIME
Regarding `Cc1ccc(OCCn2c(CNc3ccccc3C)nc3ccccc32)cc1`, the “activity change, negative = inhibition” value was -10.9%. The same measure, in the same setting: the result for `CC(Oc1ccccc1[N+](=O)[O-])C(=O)N/N=C/c1ccoc1` (stereo not drawn) reads -15.2%. In the case of `COc1ccc(N2CCN(C(=O)CSc3nc4cc(OC)c(OC)cc4cc3C#N)CC2)cc1`, the Potency was 56.2 µM (active). Consider `CCOC(=O)c1ccc(NC(=O)C2CC(=O)N(c3ccc4c(c3)OCCO4)C2)cc1` (stereo not drawn), for which the “activity change, negative = inhibition” value was -16.7%. Still for that read-out and setting: the result for `COc1ccc2[nH]cc(CCN3C(=O)c4ccc(C(=O)O)cc4C3=O)c2c1` reads -10.6%.

With `Cc1cccc(C(=O)N2CCc3cc(CNC(=O)Cc4ccc(F)cc4)ccc32)c1`, the “activity change, negative = inhibition” value was -23.3%. For `CCOC(=O)Cc1csc(NC(=O)CSc2ccc(Br)cc2)n1`, the “activity change, negative = inhibition” value is 18.2%. Still for that read-out and setting: in the case of `O=C(c1ccc2c(c1)N(Cc1ccccc1F)C(=O)c1ccccc1S2(=O)=O)N1CCOCC1` it was -8.08%. As for `CCOC(=O)c1c(NC(=O)c2cc(CC)on2)sc(C(C)=O)c1C`, the “activity change, negative = inhibition” value was 4.78%. Turning to `COc1ccc(C(=O)CSc2nccc(=O)[nH]2)cc1`, the “activity change, negative = inhibition” value is -14.8%. Regarding `CCc1ccc2c(c1)C1(NN=C(c3ccccc3)S1)C(=O)N2` (stereo not drawn), the Potency is 56.2 µM (active). Consider `CN(C)c1cc(N)c2ccccc2n1` (tested in a mixture with another compound), for which the Potency was 2.82 µM (active).

For `Cn1c2ccccc2c(=O)c2c(=O)n(Cc3ccco3)c(COc3ccccc3)nc21`, the Potency is 44.7 µM (active). Take `O=C(CNCc1ccco1)Nc1cc(S(=O)(=O)N2CCOCC2)ccc1N1CCCC1`: the Potency is 79.4 µM (active). As for `CCCN(C(=O)Cn1ncc2c([nH]c3ccc(C)cc32)c1=O)c1ccccc1C`, the “activity change, negative = inhibition” value was -26.2%. For the molecule `O=C(CSc1nccn1-c1ccc(F)cc1)Nc1cccc2ccccc12`, the Potency was 28.2 µM (active).

On to `Cc1coc2c(O)cc3c(c12)OC1(N2CCCCC2)C(=O)NCCCC31` (stereo not drawn), for which the Potency was 20 µM (active). As for `COCCNC(=S)Nc1cc(S(=O)(=O)N2CCOCC2)ccc1N1CCCCC1`, the Potency was 79.4 µM (active). Regarding `Cc1cc(C)n2nc(SCC(N)=O)nc2n1`, the “activity change, negative = inhibition” value is -32.6%. The same measure, in the same setting: the result for `COc1ccc(NC(=O)Cn2c(=O)cc(C)c3c(C)nn(-c4cccc(Cl)c4C)c32)cc1OC` reads -2.88%; that for `Oc1c(C(c2ccccc2Cl)N2CCOCC2)sc2nc(-c3ccco3)nn12` (stereo not drawn), -16.6%; that for `Cc1ccc(S(=O)(=O)N2CCN(C)CC2)cc1`, -7.48%. Take `CCOC(=O)C1CCN(S(=O)(=O)c2cc(F)ccc2OC)CC1`: the “activity change, negative = inhibition” value was -5.63%.

For `Oc1cccc(/C=N/Nc2ccc(Cl)nn2)c1O`, the Potency is 63.1 µM (active). On to `O=C(CN1CCSCC1)N/N=C/c1ccc(F)cc1`, for which the Potency was 3.16 µM (active).

Turning to `COc1ccccc1CN1CCN(Cc2cc(OC)c(OC)cc2OC)CC1`, the Potency is 7.08 µM (active). In the case of `Cc1ccc(-n2ncc3c(N4CCC(C(N)=O)CC4)ncnc32)cc1`, the “activity change, negative = inhibition” value is -5.2%. Same read-out and setting: in the case of `CCCCN(C)CCCNC(=O)CN1N=C(c2ccc(OC)cc2)CCC1=O` it was -2.24%.

In the case of `CCn1c(CN2CCC(C)CC2)nc2cc(NC(=O)c3ccccc3[N+](=O)[O-])ccc21`, the “activity change, negative = inhibition” value is -18.9%.

`O=C(CC1N=C2c3ccccc3N=C(SCc3cccc(Cl)c3)N2C1=O)NCc1ccc2c(c1)OCO2` (stereo not drawn): the “activity change, negative = inhibition” value was -21.7%. Still for that read-out and setting: in the case of `COc1ccc(N2C(=O)CS(=O)(=O)C23C(=O)N(Cc2ccc(C)cc2)c2ccccc23)cc1Cl` (stereo not drawn) it was -16.8%. Still for that read-out and setting: in the case of `Cc1ccc(Cl)cc1N(C)C(=O)Cn1nc(Cc2cccnc2)c2ccccc2c1=O` it was -28.5%; in that of `COc1ccc(N(C(=O)c2cccnc2)S(=O)(=O)c2ccc(OC)c(OC)c2)cc1`, -16.9%. `Cc1cc(NS(=O)(=O)c2ccc(NC(=O)c3ccccc3C)cc2)nc(C)n1`: the “activity change, negative = inhibition” value is 0%. Same read-out and setting: the result for `CC(=O)N1CCN(CC(=O)Nc2ccc(SC(F)F)cc2)CC1` reads -9.59%. On the same count and under the same terms, the result for `CCOC(=O)c1c(C)[nH]c(CCC(=O)Nc2ccc(OC)c(OC)c2)c1C` reads -27.9%; that for `Cc1nc2nc(SCC(=O)NC3CCC(C)CC3)nn2c(C)c1Cc1ccccc1Cl` (stereo not drawn), -31.5%; that for `CCn1c2ccccc2c2cc(NC(=O)C/C(C)=N/NC(=O)c3ccccc3N)ccc21`, -20.1%. The same measure, in the same setting: in the case of `Cc1cccc(C)c1NC(=O)CSc1nnc(-c2ccccc2)n1Cc1ccc2c(c1)OCO2` it was -23.6%. On to `CCC(=O)N1CCc2cc(S(=O)(=O)NCCC(=O)Nc3cccc(C)c3C)ccc21`, for which the “activity change, negative = inhibition” value was -12%. For the molecule `CSc1nn(Cc2cccc(C)c2)c(N)c1S(=O)(=O)c1ccccc1`, the “activity change, negative = inhibition” value was -14.6%. On the same count and under the same terms, the result for `Cc1ccc(NC(=O)CN2C(=O)C(c3ccc(F)cc3)=NC23CCCCCC3)c(C)c1` reads -6.38%; that for `COc1cccc(NC(=O)c2csnn2)c1`, -14.9%. As to `O=C(COC(=O)c1ccc(F)cc1F)Nc1ncccn1`, the Potency was 28.2 µM (active). Take `O=C(CN1CCN(C(=O)c2ccco2)CC1)Nc1ccc(Cl)c(C(F)(F)F)c1`: the “activity change, negative = inhibition” value was 6.53%.

For `O=C(Nc1ccc(F)cc1F)c1cnn(-c2ccc(F)cc2)c1-n1cccc1`, the “activity change, negative = inhibition” value is 10.7%. Still for that read-out and setting: in the case of `CCCCCCCCCOC1OC(CO)C(O)C(O)C1NC(C)=O` (stereo not drawn) it was -7.22%. With `O=C(/C=C/c1ccccc1)N1CCN(Cc2cc(=O)n3nc(-c4ccccc4F)sc3n2)CC1`, the “activity change, negative = inhibition” value is -0.325%.
